Results: the supplement of paper PMC6992640
± gives the standard deviation of the averaged measurements.

What was measured:
Experiment in all cases: cell viability (% of vehicle); higher = less cytotoxic
[1] = test system: HCI01 (cells of a triple-negative basal-like breast cancer xenograft); conditions: 1 µM; 72 h
[2] = test system: UCD52 (cells of a triple-negative basal-like breast cancer xenograft); conditions: 1 µM; 72 h
[3] = test system: WHIM2 (cells of a triple-negative basal-like breast cancer xenograft); conditions: 1 µM; 72 h
[4] = test system: WHIM30 (cells of a triple-negative basal-like breast cancer xenograft); conditions: 1 µM; 72 h
[5] = test system: HCI01; conditions: 10 µM; 72 h
[6] = test system: HCI03 (cells of an ER-positive luminal breast cancer xenograft); conditions: 10 µM; 72 h
[7] = test system: HCI09 (cells of a triple-negative luminal androgen receptor type breast cancer xenograft); conditions: 10 µM; 72 h
[8] = test system: HCI11 (cells of an ER-positive luminal breast cancer xenograft); conditions: 10 µM; 72 h
[9] = test system: HCI13 (cells of an ER-positive luminal breast cancer xenograft); conditions: 10 µM; 72 h
[10] = test system: HCI16 (cells of a triple-negative basal-like breast cancer xenograft); conditions: 10 µM; 72 h
[11] = test system: UCD52; conditions: 10 µM; 72 h
[12] = test system: WHIM2; conditions: 10 µM; 72 h
[13] = test system: WHIM30; conditions: 10 µM; 72 h

SMILES	cell viability [1]	cell viability [2]	cell viability [3]	cell viability [4]	cell viability [5]	cell viability [6]	cell viability [7]	cell viability [8]	cell viability [9]	cell viability [10]	cell viability [11]	cell viability [12]	cell viability [13]
COCCn1c2c([n+](Cc3cnccn3)c1C)C(=O)c1ccccc1C2=O.[Br-]	29.6	21.3	21.1	27	85.5 ± 29	48.3	28.3 ± 3.6	60.2	68.9 ± 8.8	82.5	53.9 ± 8.2	55.5 ± 2.3	62.3 ± 5.1
COc1cc2ncnc(Nc3ccc(F)c(Cl)c3)c2cc1NC(=O)C=CCN1CCCCC1	70.8	40	43.9	54.6	34.5 ± 3.5	49.8	22.3 ± 1.4	57	24.6 ± 15	55.1	29.7 ± 2.9	43.9 ± 9.3	47.4 ± 1.6
[O-]n1ccccc1=S.[O-]n1ccccc1=S.[Zn+2] [Zinc Pyrithione]	52	67.2	70.2	65.3	16 ± 11	45.1	29.6 ± 26	24.8	144 ± 130	43.1	25.6 ± 1.7	33 ± 8.9	45.5 ± 4.8
COc1cc2c(Oc3ccc4[nH]c(C)cc4c3F)ncnc2cc1OCCCN1CCCC1 [Cediranib (AZD217)]	81.9	29.2	25.6	47.5	69.3 ± 10	54	43.8 ± 19	61.5	57.7 ± 16	70.1	50.84 ± 0.26	38.2 ± 7.5	68.3 ± 4.1
CCCSc1nc(NC2CC2c2ccc(F)c(F)c2)c2nnn(C3CC(OCCO)C(O)C3O)c2n1 (centres undefined) [Ticagrelor]	97.8	91	89.7	75.5	41.1 ± 38	122	47.6 ± 30	80.5	46.1 ± 3.6	80	64.95 ± 0.47	41.2 ± 12	97.7 ± 5.2
Nc1ncn(C2OC(CO)C(O)C2O)c(=O)n1 (centres undefined) [5-Azacytidine]	91.5	70.1	91.3	93.9	59.1 ± 13	85	27.2 ± 6.3	170	53.1 ± 9.2	103	53.4 ± 3.7	35.1 ± 14	198 ± 19
COc1cc2nccc(Oc3ccc(NC(=O)Nc4cc(C)on4)c(Cl)c3)c2cc1OC [Tivozanib (AV-951)]	91	61.4	94.3	85.1	85.4 ± 37	80	67 ± 50	75.1	60.9 ± 7.7	69.7	81.1 ± 22	61.7 ± 18	57.6 ± 2.1
Cl.O.O=C1Cc2cc(CCN3CCN(c4nsc5ccccc45)CC3)c(Cl)cc2N1 [Ziprasidone hydrochloride monohydrate]	88.5	94.7	94.5	94.6	33.4 ± 14	64.9	21.8 ± 4.9	36	47.8 ± 5.2	27.2	25 ± 1.1	35.8 ± 1.7	35.7 ± 5.9
CO[C@H]1C[C@@H]2CC[C@@H](C)[C@@](O)(O2)C(=O)C(=O)N2CCCC[C@H]2C(=O)O[C@H]([C@H](C)C[C@@H]2CC[C@@H](OC(=O)C(C)(CO)CO)[C@H](OC)C2)CC(=O)[C@H](C)/C=C(\C)[C@@H](O)[C@@H](OC)C(=O)[C@H](C)C[C@H](C)/C=C/C=C/C=C/1C [Temsirolimus]	76.2	55.1	80	74.2	31.8 ± 1.4	57.5	26.7 ± 8.6	54.3	24.6 ± 11	45.2	23.1 ± 2.3	42.4 ± 15	30.5 ± 1.6
COc1ccc(CN2CCN(C(c3ccc(F)cc3)c3ccc(F)cc3)CC2)c(OC)c1OC.Cl.Cl [Lomerizine HCl]	85.2	90.8	99.6	92.2	85.8 ± 25	73.6	58.8 ± 20	78.5	32.61 ± 0.085	87.8	51.5 ± 0.83	48.1 ± 14	80 ± 1
CO[C@@]12[C@H](COC(N)=O)C3=C(C(=O)C(C)=C(N)C3=O)N1C[C@@H]1N[C@@H]12 [Mitomycin C]	59.3	88.3	75.4	66.9	46.7 ± 2.1	56.9	35.4 ± 3.3	64.6	45 ± 3.3	61.4	32.3 ± 0.47	47.3 ± 5.7	57.77 ± 0.16
Cc1nc(Nc2ncc(C(=O)Nc3c(C)cccc3Cl)s2)cc(N2CCN(CCO)CC2)n1	78.6	39.7	67.7	55.6	59.7 ± 21	53.7	53.2 ± 2.6	60.3	40.2 ± 3.5	40.5	39.3 ± 3.5	39.3 ± 3.4	57.8 ± 1.2
COC(=O)NC(C(=O)N1CCCC1c1ncc(-c2ccc(-c3ccc(-c4cnc(C5CCCN5C(=O)C(NC(=O)OC)C(C)C)[nH]4)cc3)cc2)[nH]1)C(C)C (centres undefined)	85.1	82.6	93.7	82.8	79.8 ± 2.9	99.6	42.7 ± 35	72.6	131 ± 110	87.2	62.3 ± 1.2	58.8 ± 6.8	102 ± 11
